Bioassay records (PubChem BioAssay)
This is one part of a sample in which hits are shown more often than they occur.
L3MBTL1 block = inhibitors of human L3MBTL1 | AlphaScreen L3MBTL1–H3K9me1 peptide binding | Potency, µM (highest dose often 57.1 µM), most hits filed as inhibitors | 230,000 tested, 0.66% active | Q9Y468; note: nearly all actives have a fitted effect of over 60% in size
Target sequence (Q9Y468 whole entry, looked up): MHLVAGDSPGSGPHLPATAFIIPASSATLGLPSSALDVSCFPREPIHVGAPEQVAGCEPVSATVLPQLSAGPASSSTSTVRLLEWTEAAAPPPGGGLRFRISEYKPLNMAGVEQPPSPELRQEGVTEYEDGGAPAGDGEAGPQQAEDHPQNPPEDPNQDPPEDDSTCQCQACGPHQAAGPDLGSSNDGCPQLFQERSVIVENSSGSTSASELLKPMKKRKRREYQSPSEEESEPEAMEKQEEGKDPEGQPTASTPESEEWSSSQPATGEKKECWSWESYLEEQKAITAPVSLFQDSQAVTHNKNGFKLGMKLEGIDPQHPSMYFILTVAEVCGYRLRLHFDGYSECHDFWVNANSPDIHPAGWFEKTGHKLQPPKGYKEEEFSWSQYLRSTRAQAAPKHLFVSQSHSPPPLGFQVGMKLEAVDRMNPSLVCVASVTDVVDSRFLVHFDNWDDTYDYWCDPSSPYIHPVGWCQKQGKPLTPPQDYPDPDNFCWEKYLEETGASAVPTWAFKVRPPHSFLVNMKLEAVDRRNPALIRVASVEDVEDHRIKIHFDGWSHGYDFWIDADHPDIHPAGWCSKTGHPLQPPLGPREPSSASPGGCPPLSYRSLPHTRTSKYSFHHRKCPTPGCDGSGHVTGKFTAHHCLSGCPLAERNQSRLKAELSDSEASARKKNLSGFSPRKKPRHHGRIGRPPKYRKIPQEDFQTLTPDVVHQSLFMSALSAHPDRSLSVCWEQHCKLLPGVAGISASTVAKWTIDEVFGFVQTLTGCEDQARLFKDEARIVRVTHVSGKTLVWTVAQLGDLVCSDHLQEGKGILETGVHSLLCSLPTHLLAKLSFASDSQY
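AlphaScreen assay: L3MBTL1 (50 nM final) was preincubated 30 min at room temperature with biotinylated H3(1-15)K9me1 peptide (75 nM final), then 30 min with library compounds; streptavidin donor and nickel chelate acceptor beads (10 ug/mL final) added, 30 min dark.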
BLM helicase inh = Bloom syndrome helicase (human) inhibition. P54132. recombinant BLM DNA unwinding, fluorescence dequenching. Potency, µM (doses to about 56.1 µM), usual class: inhibitors. 350,000 tested, 0.2% active; note: nearly all actives have a fitted effect of over 35% in size
APE1 inh = APE1 (human) endonuclease inhibition; AID 2517; recombinant APE1, TAMRA/BHQ-2 abasic DNA cleavage fluorescence; P27695; 350,000 tested, 0.35% active; Potency, µM (doses to about 65.8 µM), most hits filed as inhibitors; note: nearly all actives have a fitted effect of over 55% in size
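Step 1: APE1 (0.75 nM) with compound, 15 min RT. Step 2: add 50 nM fluorophore/quencher THF duplex. Step 3: three fluorescence reads 60 s apart (525/598 nm); read 3 minus read 1 = reaction progress.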
GCN5L2 inh = inhibitors of human GCN5L2 histone acetyltransferase | GCN5L2 HAT assay, ThioGlo1 CoA-SH fluorescence | Potency, µM (doses to about 58.9 µM), most hits filed as inhibitors | 390,000 tested, 0.21% active | AID 504327
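Fluorescence readout, Ex340nm/Em540nm: ThioGlo1 (50uM final) reacts with free CoA thiol released as 20nM GCN5L2 acetylates H3(1-25) peptide (75uM) using acetyl-CoA (70uM). Compound and enzyme sat 15 min beforehand; 20 min room-temperature reaction.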
RECQ1 inh = blocks DNA unwinding by human RECQ1 | P46063 | RECQ1 DNA unwinding, red fluorescence kinetic read | Potency, µM (top dose mostly 57.3 µM), usual class: inhibitors | 240,000 tested, 0.54% active | AID 2549; note: nearly all actives have a fitted effect of over 30% in size
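RECQ1T1 50 nM; forked duplex (20 bp + 30-nt ss tails) 200 nM, ATP 2 mM final; pH 8.0, 2 mM MgCl2, 2.5 ug/ml poly(dI-dC); 15 min compound preincubation; discontinuous kinetic read over 2 h at RT.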
KDM4E inh = JMJD2E (human) inhibition | B2RXH2 | JMJD2E catalytic domain, FDH-coupled NADH fluorescence (FDH is formaldehyde dehydrogenase) | Potency, µM (series often up to 57.1 µM), hits mostly inhibitors | 230,000 tested, 1.6% active | AID 2147; active = well fitted inhibition curve with a large enough effect, not every such curve was filed as active; inconclusive = small, poorly fitted or top-dose-only effect, or another doubt; inactive = no such curve, though single readings can be large or run the other way; note: nearly all actives have a fitted effect of over 50% in size
Hits are given with their value; n = inactive; u = inconclusive; x = no result shown; ! = not confirmed by another sample; [ ] = another dose, or the depositor's remark. Unless noted, calls come from the whole dose curve; as a rule, active = well fitted curve in the direction sought with a large enough effect; inconclusive = small, poorly fitted or top-dose-only effect, or another doubt; inactive = no such curve, though single readings can be large; an effect the other way counts as inactive or inconclusive.

SMILES | L3MBTL1 block | BLM helicase inh | APE1 inh | GCN5L2 inh | RECQ1 inh | KDM4E inh
O=c1c(/C=C(\O)c2ccc(F)cc2)nc2ccccc2n1-c1ccccc1 | x | n | n | n | n | 28.2µM
CC(C)(C)OC(=O)C[C@@H]1C/C=C\C[C@@H](CC(=O)N(CCO)Cc2ccccc2)C(=O)N[C@H](C(C)(C)C)COC1=O | n | x | 12µM | n | x | x
CCOc1ncccc1C(=O)OCC(=O)Nc1cc(C(C)(C)C)ccc1OC | n | x | n | n | x | x
CCOc1cc(CNc2ccc(N3CCCC3)cc2)cc(Cl)c1OC | u | n | n | n | n | 16µM
COC(=O)CCCC1=CC2=C(c3ccccc3)C(=O)C(C)(OC(=O)C3CCCC3)C(=O)C2=CN1CC1CC1 (centres undefined) | x | n[12.4 µM] | n[12.4 µM] | n | n[11.5 µM] | 11µM!
CC(C)(C)OC(=O)C[C@H]1C/C=C\C[C@@H](CC(=O)N(CCO)Cc2ccccc2)C(=O)N[C@H](C(C)(C)C)COC1=O | n | x | n | n | x | x
COc1ccccc1OCCNC(=O)c1ccco1 | x | n | n | n | x | x
CCc1ccc(CN(Cc2ccco2)c2cnc(S(C)(=O)=O)nc2C(=O)Nc2cccc(C)c2)cc1 | x | n | x | n | x | x
CC(C)c1ccc(N2C(=O)CC(Sc3ncn[nH]3)C2=O)cc1 (centres undefined) | x | n | n | n | n | 1.58µM
COCCOC(=O)c1[nH]c2c(c1C)C(=O)CC(c1ccccc1)C2 (centres undefined) | n | n | n | n | n | n
COc1cc(Br)c(Br)cc1N | 3.5µM | n | n | n | n | n
CCOC(=O)N1CCc2c(sc3c2c(=O)n(CCc2ccccc2)c(=O)n3Cc2ccc(C)cc2C)C1 | x | n | x | n | x | x
COc1ccc(C)cc1NC(=O)C(=O)NCCc1sc(-c2ccc(Cl)cc2)nc1C | x | n | x | n | x | x
C=CCOc1c(Cl)cc(CNc2ccc(N(C)C)cc2)cc1OC | 13µM | n | n | n | n | n
O=C(O)CC12CC3CC(C1)CC(n1ncc(NCc4ccc5c(c4)OCO5)c(Cl)c1=O)(C3)C2 | x | n | n | n | 40µM | n
C=CCn1c(SCC(=O)c2ccc(O)c(O)c2)nnc1-c1ccccc1OC | n | n | n | n | u | 10µM
COc1ccc2c(c1)[N+](C)(C)C(C)(C)C=C2C | x | n | n | n | n | 20µM
CCN(CC)c1ccc(/C=C/C(=O)C2C(=O)C=C(C)OC2=O)cc1 (centres undefined) | x | u | u | n | 16µM | u
CN(Cc1c(F)cccc1Cl)C(=O)CCc1c[nH]c2ccccc12 | x | n | n | n | x | x
CCOc1cc(/C=C2/SC(=S)NC2=O)ccc1OC(=O)c1ccco1 | n | n | n | n | n | n
C=CCn1nc([N+](=O)[O-])nc1Sc1cccc2cccnc12 | 28µM | n | n | n | n | n
CC(NC(=O)CSc1n[nH]c(-c2ccccc2Cl)n1)c1nc2ccccc2n1C (centres undefined) | x | n | x | n | x | x
CCOc1ccc(C(=O)NCC(c2cccs2)N(C)C)cc1OCC (centres undefined) | n | n | n | n | n | n
CCCCCCCOC1(c2ccccc2)OC(=O)c2ccccc21 (centres undefined) | n | n | n | n | n | n
Cn1c(N)c(S(=O)(=O)N2CCN(c3ccccc3Cl)CC2)c(=O)n(C)c1=O | x | n | n | n | x | x
SMILES | L3MBTL1 block | BLM helicase inh | APE1 inh | GCN5L2 inh | RECQ1 inh | KDM4E inh
CSc1nc2ccc3nc(NC(=O)C4COc5ccccc5O4)sc3c2s1 (centres undefined) | n | n | u | n | n | u
Cn1c(=O)cc(Nc2ccccc2)[nH]c1=O | n | n | n | n | x | x
CC1=NN(c2ccccc2)C(=O)/C1=C\c1ccc(Oc2ccc([N+](=O)[O-])cc2[N+](=O)[O-])cc1 | u | n | n | n | n | 6.3µM
CC1(C)Cc2c(c(-c3ccco3)nc3sc4c(NCCCO)ncnc4c23)CO1 | x | n | n | n | n | u
CN(Cc1cccnc1)C(=O)c1ccc(Cl)c(NS(=O)(=O)c2ccc(F)cc2)c1 | n | x | n | n | x | x
COCCn1c(=O)c(-c2ccccc2)nc2cnc(Oc3ccc(OC)cc3)nc21 | x | n | n | n | n | x
O=c1c(O)c(-c2cc(O)c(O)c(O)c2)oc2cc(O)ccc12 | x | n | 0.28µM | u | 4.5µM | x
COC(=O)CCCC1=CC2=C(c3ccccc3)C(=O)C(C)(OC(=O)C3CCCC3)C(=O)C2=CN1CC(C)C (centres undefined) | x | n[12.4 µM] | n[12.4 µM] | n | n[11.5 µM] | 18µM!
O=C1C=CC(=O)c2c(O)c(Cl)c(Cl)c(O)c21 | x | u | n | 20µM | n | n
CCOc1ccc(Nc2nc(NCC3CCCO3)c3ccccc3n2)cc1 (centres undefined) | x | 28µM | n | n | u | n
CCCCn1c(=S)[nH]c2ccc(N3CCOCC3)cc2c1=O | n | n | n | u | n | u
Cc1ccc([N+](=O)[O-])cc1S(=O)(=O)Nc1ccc(C(=O)NCC2CCCO2)cc1 (centres undefined) | n | x | n | n | x | x
CC1=CC(=Nc2c(C)n(C)n(-c3ccccc3)c2=O)C=C(C)C1=O | n | n | n | n | n | n
COc1ccc(CNc2nc(-c3ccc(N(C)C)cc3)nc3ccccc23)c(OC)c1 | x | 28.2µM | n | n | n | x
COc1ccc(C2=Nn3c(nnc3-c3ccccc3O)SC2)c(OC)c1 | x | n | n | x | n | x
C/C(=N\NC(=O)CN(c1ccccc1)S(C)(=O)=O)c1ccccc1O | n | n | n | n | n | 18µM
CC(=O)N(\C=C/C=C/C=C1\Sc2ccccc2C1=O)c1ccccc1 | x | u | u | u | u | 14µM
O=c1cc(-c2ccc(O)c(O)c2)oc2ccc3ccccc3c12 | n | x | 0.42µM | n | x | x
C=C(C)C(=O)Nc1ccc2c(c1)OCCOCCOCCO2 | 3.55µM | u | n | n | u | n
CS(=O)(=O)c1ccc(C(=O)Nc2nc(-c3ccco3)c(-c3ccco3)s2)cc1 | 7.08µM | x | n | u | x | x
Cc1cccc(NC(=O)C(Cc2ccccc2)N2Cc3ccccc3C2=O)c1C (centres undefined) | x | n | x | n | x | x
CCOc1ccc2c(c1)[N+](C)(C)C(C)(C)C=C2C | n | n | n | n | n | n
O=c1[nH]c2ccccc2c2nc3ccccn3c12 | n | n | n | n | n | u
CC1(C)CC(=O)c2c(oc3cc(O)c(O)cc23)C1 | x | n | u | n | 20µM! | 13µM
COC1/C=C/OC2(C)Oc3c(C)c(O)c4c(O)c(c(/C=N/N5CCN(C)CC5)c(O)c4c3C2=O)NC(=O)/C(C)=C/C=C/C(C)C(O)C(C)C(O)C(C)C(OC(C)=O)C1C (centres undefined) | x | n | n | x | n | 8.9µM
CCn1c(SCC(=O)c2ccc(O)c(O)c2)nnc1-c1ccccc1 | u | n | u | n | n | 13µM
CO[C@@H]1COC(=O)[C@@H](C)NC(=O)C/C=C\[C@@H](C)[C@H](NS(=O)(=O)c2ccc(C)cc2)COC(=O)[C@H](C)NC(=O)C/C=C\[C@H]1C | x | n[12.4 µM] | n[12.4 µM] | x | n[11.5 µM] | x
c1ccc(Nc2nc(NCC3CCCO3)c3ccccc3n2)cc1 (centres undefined) | n | n | n | n | n | u
